Results taken from PubChem BioAssay AID435005 (Broad Institute, 2010).
Among all 300,000 compounds or so, about 2,400 (0.8%) were called active. What follows is part of a selection rich in actives, with near analogues and random picks from the rest. Values without a mark were called inactive.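 How the source made its calls: active means Every replicate reaches about 75%, or at least half do and their mean reaches it too (limit read from the data); inconclusive means At least half of replicates reach the limit but their mean does not; inactive means Under half of replicates reach the limit.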

Experiment: INS-1E beta cell survival under cytokines – luminescence, primary screen (AID 435005);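 further: 0% = cytokine-treated negative control wells and 100% = positive control rescue; higher means more ATP so stronger rescue from cytokine killing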
Conditions: INS-1E cytokine-induced death, ATP luminescence, 48 h; stronger effect = higher value; percent of positive-control rescue, neutral wells zero; concentration not given here

Row | SMILES | protection from apoptosis
1 | O=C(Cc1ccc2c(c1)CCCC2)Nc1ccccc1Cl | 9.68%
2 | Cc1ccc2c(c1)NC(=O)[C@@]1(C)[C@@H](c3ccccc3)[C@H]3COc4ccc(Cl)cc4[C@@H]3N1C2=O | -5.63%
3 | C[C@H](CO)N1C[C@H](C)[C@@H](CN(C)C(=O)NC2CCCCC2)Oc2ccc(NC(=O)c3ccncc3)cc2C1=O | -8.1%
4 | Cc1noc(C)c1NC(=O)Nc1cccc2c1O[C@H](CN(C)S(=O)(=O)c1c(C)noc1C)[C@@H](C)CN([C@H](C)CO)C2=O | 1.37%
5 | COc1ccc(CCNc2cc(N3CCN(C(=O)c4ccccc4OC)CC3)ccc2[N+](=O)[O-])cc1OC | 85.3% (active)
6 | CCOC(=O)[C@H]1[C@H]2COc3cc(OC)ccc3[C@@H]2N2C(=O)CN(Cc3ccc(Cl)cc3)C(=O)[C@@]12C | -0.794%
7 | CC1O[C@@H](OC2C(O)C(C)O[C@H](OC(=O)[C@]34CCC(C)(C)C[C@H]3C3=CCC5[C@@]6(C)CC(O)C(O[C@@H]7OC(CO)C(O)[C@@H](O)[C@@H]7O)[C@@](C)(C(=O)O)C6CC[C@@]5(C)[C@]3(CO)CC4)C2O[C@H]2OC(C)[C@@H](O[C@@H]3OCC(O[C@@H]4OC(CO)C(O)[C@H](O)C4O)[C@@H](O)[C@@H]3O)[C@H](O)C2O)C(O)C(O)C1O (some centres undefined) | -2.17%
8 | CCOC(=O)c1cnc(-n2nc(C)cc2C)nc1NNc1cc(C)nc(-c2ccccc2)n1 | 84.8% (active)
9 | C=CC[C@@H](CC(=O)N[C@H](CO)Cc1ccccc1)C(=O)N[C@@H](COC(=O)[C@@H](CC=C)Cc1ccc(F)cc1)Cc1c[nH]c2ccccc12 | 2.3%
10 | COc1ccc(S(=O)(=O)N2CCN(CC(=O)N3CCOCC3)CC2)cc1OC | -2.22%
11 | CC(C)(C)OC(=O)C[C@H]1C/C=C\C[C@@H](CC(=O)N[C@H](CO)Cc2ccccc2)C(=O)NC[C@@H](c2ccccc2)OC1=O | 6.61%
12 | O=C(OCCN1C(=O)c2ccccc2C1=O)[C@@H]1CC(O)CN1S(=O)(=O)c1ccccc1[N+](=O)[O-] (some centres undefined) | 4.37%
13 | CN(Cc1ccc(CNC[C@H]2O[C@@H](n3cnc4c(N)ncnc43)[C@H](O)[C@@H]2O)o1)S(C)(=O)=O | -10.1%
14 | O=C(/C=C/c1cccc([N+](=O)[O-])c1)N1CCN(Cc2ccccc2)CC1 | -1.33%
15 | COc1cccc2sc3cc(NCC[C@@H]4CCCN4C)ccc3c(=O)c12 | -2.22%
16 | OCCNc1nc(Nc2ccc(Cl)c(Cl)c2)nc2ccccc12 | 89.8% (active)
17 | CN(CC(=O)NCC(c1ccccc1)N1CCCC1)S(=O)(=O)c1ccc(Cl)cc1 (centres undefined) | -2.83%
18 | COc1cc(NC(=O)c2cncc(-c3ccc(C#N)cc3)c2)cc(C(=O)Nc2cccc(C(F)(F)F)c2)c1 | 23.5%
19 | Cc1ccc(-n2[nH]c(C)c(/C=N/NC(=O)c3cccc([N+](=O)[O-])c3)c2=O)cc1C | 106% (active)
20 | Clc1ccc(C[n+]2cc(-c3ccccc3)n3c2CCC3)cc1 | -17.9%
21 | Cc1cc(N2CCCC2)ccc1NC(=O)COc1ccc(Cl)cc1 | -16.4%
22 | CNS(=O)(=O)c1ccc(C(=O)NCC(=O)NCCc2ccc3c(c2)OCCO3)cc1 | -2.22%
23 | CN(C)C(CNC(=O)c1ccc(OCc2cn3ccccc3n2)cc1)c1ccco1 (centres undefined) | 0.439%
24 | Cc1ccc(S(=O)(=O)NC(=O)Nc2nc(-c3ccc(F)c(F)c3)cs2)cc1 | -25.4%
25 | Cc1ccc(C(=O)Nc2ccn(C)n2)cc1 | -7%
26 | Cc1cccc(NC(=O)Nc2nnc(-c3ccccc3)o2)c1 | -2.12%
27 | CC(NC(=O)COC(=O)Cn1cc(C(F)(F)F)ccc1=O)c1ccccc1 (centres undefined) | 1.74%

Row | SMILES | protection from apoptosis
28 | COc1ccc(/C=N/Nc2nc3ccccc3c(=O)[nH]2)cc1 | 12%
29 | COc1ccc(CCNC(=O)COC(=O)c2cnc(Cl)c(Cl)c2)cc1 | -3.76%
30 | CN(C(=O)c1cccc(NC(=O)Cc2ccc([N+](=O)[O-])cc2)c1)C1CCC1 | -5.07%
31 | Oc1cccc(/C=N/Nc2ccc(Cl)nn2)c1O | 107% (active)
32 | Cc1cccc(NC(=O)Nc2cccc(Oc3c(F)c(F)c(F)c(F)c3F)c2)c1 | 99.2% (active)
33 | Cc1ccc(/C=C/C(=O)Nc2ccc([N+](=O)[O-])c(NC(=O)/C=C/c3ccc(C)o3)c2)o1 | 2.69%
34 | C=CCC1(CC=C)CCCN1C(=O)c1cc(COc2ccc(-n3cncn3)cc2)on1 | 104% (active)
35 | COc1ccc(S(=O)(=O)N2CCCCC2)cc1NC(=O)COc1ccccc1 | 3.1%
36 | Fc1ccc(/C=N/Nc2nc(-c3cccnc3)nc3ccccc23)cc1 | 12.4%
37 | Cc1ccc(Cl)cc1NC(=O)c1ccccn1 | -1.51%
38 | Cc1ccc(C(=O)Nc2ccccc2-c2ccccc2)cc1S(=O)(=O)Nc1ccccc1 | 12.9%
39 | COc1cccc(OCCCN2CCCCCC2)c1 | -3.45%
40 | Cc1cc(C)nc(N/N=C/c2ccncc2)n1 | -0.736%
41 | CCOc1ccc(CN2CCN(Cc3c[nH]c4ccccc34)CC2)cc1 | 76.1% (active)
42 | COc1ccc(OCC(=O)NNC(=O)C2CCC2)cc1 | -4.44%
43 | O=C1N[C@H](Cc2c[nH]c3ccccc23)COC(=O)[C@H](Cc2ccc(F)cc2)C/C=C\C[C@H]1CC(=O)N(CCO)Cc1ccccc1 | -0.37%
44 | COc1ccc(CCNC(=O)COC(=O)Cc2ccccc2F)cc1 | -2.5%
45 | CC(C)c1ccc(NC(=O)COC(=O)c2ccc(CN3CCCC3=O)cc2)cc1 | 3.42%
46 | O=C(COC(=O)Cc1ccc([N+](=O)[O-])cc1)NC1CCCCCC1 | -5.89%
47 | Cc1ccc(Oc2nc(-c3ccccn3)nc3ccccc23)cc1 | 101% (active)
48 | COc1cc(/C=C/C(=O)OCC(=O)NCCCc2ccccc2)ccc1O | -1.98%
49 | O=C1COc2ccc(C(=O)COC(=O)c3ccccc3Cl)cc2N1 | -5.54%
50 | O=C(NCCc1ccc(C(F)(F)F)cc1)c1ccc2c(c1)OCO2 | 5.32%
51 | O=S(=O)(O)Oc1c[nH]c2ccccc12 | 95.8% (active)
52 | O=C(CNC(=O)c1n[nH]c2ccccc12)Nc1cc(Cl)ccc1Cl | -6.41%
53 | O=C(CCCOc1ccccc1)NNC(=O)c1ccc(Cl)cc1 | -1.22%
54 | Cc1ccc(OCc2cc(C(=O)N(C)CCc3ccccc3)no2)cc1C | -0.126%
